Data as given in PubChem BioAssay (NCI).
The panel holds about 83,000 compounds, 20% with a hit somewhere; the sample as a whole holds those more often.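 Cells were grown in 96-well plates and exposed to the test compound at a single concentration for 48 hours; results are reported as percent growth, with values below 10 considered active.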 Unmarked numbers belong to inactive results. Activity calls are given as the source filed them.

How the values were obtained:
Assay in all cases: NCI-60 one-dose screen, 48 h (100 = growth as untreated, 0 = no growth, -100 = all killed)
Conditions in all cases: 10 µM unless noted
NCI-H23 lung = system: NCI-H23 lung
NCI-H226 lung = system: NCI-H226 lung
NCI-H322M lung = system: NCI-H322M lung
HOP-62 NSCLC = system: HOP-62 NSCLC
NCI-H460 lung = system: NCI-H460 lung
HOP-92 NSCLC = system: HOP-92 NSCLC
NCI-H522 lung = system: NCI-H522 lung
A549/ATCC NSCLC = system: A549/ATCC NSCLC
786-0 renal = system: 786-0 renal
DU-145 prostate = system: DU-145 prostate
K-562 leukemia = system: K-562 leukemia
MALME-3M melanoma = system: MALME-3M melanoma
MDA-MB-231 breast = system: MDA-MB-231 breast
RXF 393 renal = system: RXF 393 renal
SF-268 CNS = system: SF-268 CNS
SF-295 CNS = system: SF-295 CNS
SF-539 CNS = system: SF-539 CNS
UACC-257 melanoma = system: UACC-257 melanoma
M14 melanoma = system: M14 melanoma
COLO 205 colon = system: COLO 205 colon

## C#Cc1ccc(NC(=O)c2ccc(/C=C/C(=O)c3nccn3C)cc2)cc1
NCI-H23 lung
  growth: -56% (active)
NCI-H226 lung
  growth: -35.3% (active)
NCI-H322M lung
  growth: -95.4% (active)
HOP-62 NSCLC
  growth: -47% (active)
NCI-H460 lung
  growth: -56.4% (active)
HOP-92 NSCLC
  growth: -25.4% (active)
NCI-H522 lung
  growth: -26.7% (active)
A549/ATCC NSCLC
  growth: -0.388% (active)
786-0 renal
  growth: -79.1% (active)
DU-145 prostate
  growth: -86.8% (active)
K-562 leukemia
  growth: 1.98% (active)
MALME-3M melanoma
  growth: -38.4% (active)
MDA-MB-231 breast
  growth: -55.7% (active)
RXF 393 renal
  growth: -86.3% (active)
SF-268 CNS
  growth: -28.9% (active)
SF-295 CNS
  growth: -91.2% (active)
SF-539 CNS
  growth: -96.7% (active)
UACC-257 melanoma
  growth: -19.6% (active)
M14 melanoma
  growth: -69.8% (active)

## CCn1c(=S)[nH]c2c(=O)n(C)c(=O)n(C)c21
NCI-H23 lung
  growth: 105%
NCI-H226 lung
  growth: 105%
NCI-H322M lung
  growth: 95%
HOP-62 NSCLC
  growth: 109%
NCI-H460 lung
  growth: 123%
HOP-92 NSCLC
  growth: 89.8%
A549/ATCC NSCLC
  growth: 96.3%
786-0 renal
  growth: 97.1%
COLO 205 colon
  growth: 116%
DU-145 prostate
  growth: 111%
K-562 leukemia
  growth: 105%
MALME-3M melanoma
  growth: 99.6%
MDA-MB-231 breast
  growth: 115%
RXF 393 renal
  growth: 106%
SF-268 CNS
  growth: 114%
SF-295 CNS
  growth: 104%
SF-539 CNS
  growth: 95.3%
UACC-257 melanoma
  growth: 92%
M14 melanoma
  growth: 95.5%

## CC1=C(C(=O)OC(C)C)C(c2ccc3c(c2)OCO3)NC(=S)N1 (configuration not stated)
NCI-H23 lung
  growth: 99.2%
NCI-H226 lung
  growth: 84.1%
NCI-H322M lung
  growth: 108%
HOP-62 NSCLC
  growth: 119%
NCI-H460 lung
  growth: 110%
HOP-92 NSCLC
  growth: 96.6%
A549/ATCC NSCLC
  growth: 104%
786-0 renal
  growth: 104%
COLO 205 colon
  growth: 123%
DU-145 prostate
  growth: 109%
K-562 leukemia
  growth: 107%
MALME-3M melanoma
  growth: 95.9%
MDA-MB-231 breast
  growth: 101%
RXF 393 renal
  growth: 106%
SF-268 CNS
  growth: 103%
SF-295 CNS
  growth: 95.8%
SF-539 CNS
  growth: 98.9%
UACC-257 melanoma
  growth: 100%
M14 melanoma
  growth: 99%

## CN1CCN(c2ccc(C(=O)Nc3cccc(C#Cc4cccc5[nH]nc(N)c45)c3)cc2C(F)(F)F)CC1
NCI-H23 lung
  growth: -51.9% (active)
NCI-H226 lung
  growth: 15.6%
NCI-H322M lung
  growth: -24.6% (active)
HOP-62 NSCLC
  growth: -63.7% (active)
NCI-H460 lung
  growth: -68.4% (active)
HOP-92 NSCLC
  growth: -11.8% (active)
NCI-H522 lung
  growth: -59.1% (active)
A549/ATCC NSCLC
  growth: -67.2% (active)
786-0 renal
  growth: -70.4% (active)
DU-145 prostate
  growth: -20.3% (active)
K-562 leukemia
  growth: -36.9% (active)
MALME-3M melanoma
  growth: -66.3% (active)
MDA-MB-231 breast
  growth: -72.2% (active)
RXF 393 renal
  growth: -25.4% (active)
SF-268 CNS
  growth: -1.07% (active)
SF-295 CNS
  growth: -58.5% (active)
SF-539 CNS
  growth: -82.7% (active)
UACC-257 melanoma
  growth: -67.1% (active)
M14 melanoma
  growth: -69.5% (active)

## C=CCn1c(SCC(=O)Nc2ccc(C(=O)/C=C/c3cc4cc(OC)ccc4nc3Cl)cc2)nnc1-c1ccc(Br)cc1
NCI-H23 lung
  growth: 78%
NCI-H226 lung
  growth: 89.4%
NCI-H322M lung
  growth: 81.9%
HOP-62 NSCLC
  growth: 99.3%
NCI-H460 lung
  growth: 88.4%
HOP-92 NSCLC
  growth: 70.1%
A549/ATCC NSCLC
  growth: 70.7%
786-0 renal
  growth: 80.9%
COLO 205 colon
  growth: 112%
DU-145 prostate
  growth: 86.1%
K-562 leukemia
  growth: 46.3%
MALME-3M melanoma
  growth: 92.5%
MDA-MB-231 breast
  growth: 80.5%
RXF 393 renal
  growth: 83.2%
SF-268 CNS
  growth: 76%
SF-295 CNS
  growth: 92.1%
SF-539 CNS
  growth: 89.5%
UACC-257 melanoma
  growth: 79.8%
M14 melanoma
  growth: 90.1%

## O=C(NCc1ccccc1)Nc1ccccc1CNc1nc(Nc2ccc(OCCN3CCCC3)cc2)ncc1Cl
NCI-H23 lung
  growth: 85.4%
NCI-H226 lung
  growth: 109%
NCI-H322M lung
  growth: 109%
HOP-62 NSCLC
  growth: 86.2%
NCI-H460 lung
  growth: 39.4%
HOP-92 NSCLC
  growth: 83.8%
NCI-H522 lung
  growth: 108%
A549/ATCC NSCLC
  growth: 97.5%
786-0 renal
  growth: 46.7%
DU-145 prostate
  growth: 78.4%
K-562 leukemia
  growth: 64.5%
MALME-3M melanoma
  growth: 90.7%
MDA-MB-231 breast
  growth: 97%
RXF 393 renal
  growth: 79.4%
SF-268 CNS
  growth: 83.2%
SF-295 CNS
  growth: 95.5%
SF-539 CNS
  growth: 92.4%
UACC-257 melanoma
  growth: 102%
M14 melanoma
  growth: 99.7%

## COc1ccc(-c2nc(SCC(C)C)nc(N/N=C\c3ccc(F)cc3)c2C#N)cc1
NCI-H23 lung
  growth: 97.4%
NCI-H226 lung
  growth: 81.4%
NCI-H322M lung
  growth: 67.7%
HOP-62 NSCLC
  growth: 109%
NCI-H460 lung
  growth: 25.7%
HOP-92 NSCLC
  growth: 89.9%
A549/ATCC NSCLC
  growth: 69.9%
786-0 renal
  growth: 83%
COLO 205 colon
  growth: 94.8%
DU-145 prostate
  growth: 94.3%
K-562 leukemia
  growth: 94%
MALME-3M melanoma
  growth: 81%
MDA-MB-231 breast
  growth: 93.1%
RXF 393 renal
  growth: 111%
SF-268 CNS
  growth: 86.6%
SF-295 CNS
  growth: 75.8%
SF-539 CNS
  growth: 91.6%
UACC-257 melanoma
  growth: 102%
M14 melanoma
  growth: 92.7%

## COC(=O)[C@]1(C)CCC[C@]2(C)[C@H]3C[C@H]4C(C(C)C)=C[C@]3(CC[C@H]21)[C@H]1[C@@H]4[C@@H](OCCC#N)CC[C@@H]1OCCC#N
NCI-H23 lung
  growth: 46.3%
NCI-H226 lung
  growth: 46.1%
NCI-H322M lung
  growth: 98.6%
HOP-62 NSCLC
  growth: 75.3%
NCI-H460 lung
  growth: 33.3%
HOP-92 NSCLC
  growth: 26.2%
A549/ATCC NSCLC
  growth: 37.4%
786-0 renal
  growth: 37.3%
COLO 205 colon
  growth: 11.9%
DU-145 prostate
  growth: 57%
K-562 leukemia
  growth: 26.8%
MALME-3M melanoma
  growth: 61.9%
MDA-MB-231 breast
  growth: 47.3%
RXF 393 renal
  growth: -10.5% (active)
SF-268 CNS
  growth: 47.9%
SF-295 CNS
  growth: 30%
SF-539 CNS
  growth: 59.7%
UACC-257 melanoma
  growth: 37.8%
M14 melanoma
  growth: 40.7%
